We go through ten compounds from PubChem BioAssay (NCI).

The nature of assay [1]: NCI Yeast Anticancer Drug Screen. Data for the rad50 strain (AID 155).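 Also: 0% = growth of vehicle-only cultures of the same strain.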 The following applies: S. cerevisiae rad50 strain growth inhibition, active compounds read high. Summed up: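 Genetically altered yeast (DNA repair pathway); compound treatment; growth inhibition vs vehicle ctrl.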
Assay [2] in a line: NCI Yeast Anticancer Drug Screen. Data for the mec2-1 strain (AID 157). The following applies: S. cerevisiae mec2-1 strain, active compounds read high. Summed up: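 Compounds were applied to mec2-1 yeast cells. Their growth was then compared with that of vehicle-treated cultures to give growth inhibition.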
The nature of assay [3]: NCI Yeast Anticancer Drug Screen. Data for the sgs1 mgt1 strain (AID 161).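 Also: 0% = growth of cultures given vehicle only.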 The following applies: S. cerevisiae sgs1 mgt1 strain, active compounds read high. Summed up:
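Growth of a repair-deficient yeast mutant was monitored after compound treatment and expressed as inhibition relative to vehicle-treated cultures.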

Assay [4] in a line: NCI Yeast Anticancer Drug Screen. Data for the cln2 rad14 strain (AID 165).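 Also: 0% = growth equal to vehicle treated cultures.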 Particulars: S. cerevisiae cln2 rad14 strain, active compounds read high. Summed up:
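Strain: cln2 rad14 yeast, altered in cell cycle control and DNA damage repair. Read-out: growth inhibition vs vehicle.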

The nature of assay [5]: NCI Yeast Anticancer Drug Screen. Data for the bub3 strain (AID 167). Particulars: S. cerevisiae bub3 mutant strain, active compounds read high. Summed up: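 Yeast carrying a defined mutation is treated with each compound, and growth is compared with that of vehicle-exposed cells to give inhibition.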
Assay [6] can be described thus: NCI Yeast Anticancer Drug Screen. Data for the mlh1 rad18 strain (AID 175). The following applies: S. cerevisiae mlh1 rad18 strain growth inhibition, active compounds read high. Summed up: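 A repair-deficient yeast strain is exposed to test compound, and growth is scored relative to vehicle-treated controls.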
[7] abbreviates: at 5.0 µM (retest, dose inferred, filed as 0.5).
Setting [8] is: at 50.0 µM (retest, dose inferred, filed as 5.0).

Molecules are shown by their SMILES. About 79,000 compounds went through this panel and 15% of them were active in at least one assay; those are over-represented in the sample as a whole. Values without a mark were called inactive. Activity calls are given as the source filed them. Rule as the data show it: active = growth inhibition above about 70%; inactive = the rest.

For the compound `COc1ccc(N=NN2CCCC2)cc1`, the growth inhibition is 35% in assay [1] (setting [7]); 42% in assay [1] (setting [8]); 89.7% (active) in assay [1] (at 50.0 µM); 25% in assay [2] (setting [7]); 27% in assay [2] (setting [8]); 92.5% (active) in assay [2] (at 50.0 µM). In addition, the growth inhibition in assay [3] (setting [7]) is 45%; in assay [3] (setting [8]) it was 52%; in assay [3] (at 50.0 µM) it was 86.3% (active); in assay [4] (setting [7]), 46%; in assay [4] (setting [8]), 56%; in assay [4] (at 50.0 µM) it was 89.7% (active). Further, the growth inhibition was 49% in assay [5] (setting [7]); 50% in assay [5] (setting [8]); 90.5% (active) in assay [5] (at 50.0 µM); 14% in assay [6] (setting [7]); 33% in assay [6] (setting [8]); 91.2% (active) in assay [6] (at 50.0 µM).
For the compound `CC(C)CCCOC(=O)c1cc([N+](=O)[O-])cc([N+](=O)[O-])c1`, the growth inhibition in assay [1] (setting [7]) is 12%; in assay [1] (setting [8]) it was 30%; in assay [1] (at 50.0 µM), 67.8%; in assay [2] (setting [7]), 2%; in assay [2] (setting [8]) it was 27%; in assay [2] (at 50.0 µM), 53.1%. Further, the growth inhibition in assay [3] (setting [7]) was 5%; in assay [3] (setting [8]), 51%; in assay [3] (at 50.0 µM) it was 96% (active); in assay [4] (setting [7]), 3%; in assay [4] (setting [8]) it was 25%; in assay [4] (at 50.0 µM) it was 54.2%. The growth inhibition in assay [5] (setting [7]) is 0%; in assay [5] (setting [8]), 24%; in assay [5] (at 50.0 µM), 72.6% (active); in assay [6] (setting [7]), 3%; in assay [6] (setting [8]), 70% (active); in assay [6] (at 50.0 µM) it was 93.8% (active).
Consider `FC(F)(F)c1nc2cc(SSc3cc4nc(C(F)(F)F)[nH]c4cc3Cl)c(Cl)cc2[nH]1`, for which the growth inhibition in assay [1] (setting [7]) was 1%; in assay [1] (setting [8]), 51%; in assay [1] (at 50.0 µM) it was 97.5% (active); in assay [2] (setting [7]), -1%; in assay [2] (setting [8]) it was 85% (active); in assay [2] (at 50.0 µM), 93.2% (active). Also, the growth inhibition is 0% in assay [3] (setting [7]); 87% (active) in assay [3] (setting [8]); 95% (active) in assay [3] (at 50.0 µM); -6% in assay [4] (setting [7]); 91% (active) in assay [4] (setting [8]); 65.8% in assay [4] (at 50.0 µM). The growth inhibition in assay [5] (setting [7]) was -18%; in assay [5] (setting [8]), 61%; in assay [5] (at 50.0 µM), 97% (active); in assay [6] (setting [7]), -12%; in assay [6] (setting [8]), 97% (active); in assay [6] (at 50.0 µM) it was 97.7% (active).
In the case of `NNC(=S)N/N=C(\CC1OC(=O)c2ccccc21)c1ccccc1O` (stereo not given), the growth inhibition is 6% in assay [1] (setting [7]); -3% in assay [1] (setting [8]); 80.1% (active) in assay [1] (at 50.0 µM); -12% in assay [2] (setting [7]); -17% in assay [2] (setting [8]); 60.2% in assay [2] (at 50.0 µM). The growth inhibition was 22% in assay [3] (setting [7]); 7% in assay [3] (setting [8]); 56.1% in assay [3] (at 50.0 µM); 11% in assay [4] (setting [7]); 4% in assay [4] (setting [8]); 32% in assay [4] (at 50.0 µM). Also, the growth inhibition in assay [5] (setting [7]) was -9%; in assay [5] (setting [8]), 13%; in assay [5] (at 50.0 µM), 58.1%; in assay [6] (setting [7]), -43%; in assay [6] (setting [8]), -27%; in assay [6] (at 50.0 µM) it was 84.2% (active).
As to `O=C(CNS(=O)(=O)Cc1ccccc1)NCC(=O)NNc1ccccc1`, the growth inhibition in assay [1] (setting [7]) is 12%; in assay [1] (setting [8]), 55%; in assay [1] (at 50.0 µM) it was 59.5%; in assay [2] (setting [7]) it was 1%; in assay [2] (setting [8]), 29%; in assay [2] (at 50.0 µM), 29.4%. Also, the growth inhibition is -5% in assay [3] (setting [7]); 63% in assay [3] (setting [8]); 58.2% in assay [3] (at 50.0 µM); 12% in assay [4] (setting [7]); 40% in assay [4] (setting [8]); 44.4% in assay [4] (at 50.0 µM). Besides, the growth inhibition is 1% in assay [5] (setting [7]); 53% in assay [5] (setting [8]); 20.1% in assay [5] (at 50.0 µM); 31% in assay [6] (setting [7]); 76% (active) in assay [6] (setting [8]); 81.7% (active) in assay [6] (at 50.0 µM).
Consider `CC(C)(C)c1cc2c(c(C(C)(C)C)c1O)CC(=O)O2`, for which the growth inhibition in assay [1] (setting [7]) was -6%; in assay [1] (setting [8]), 74% (active); in assay [1] (at 50.0 µM), 27.7%; in assay [2] (setting [7]), -18%; in assay [2] (setting [8]), 85% (active); in assay [2] (at 50.0 µM), 45.5%. Moreover, the growth inhibition in assay [3] (setting [7]) is -37%; in assay [3] (setting [8]), 77% (active); in assay [3] (at 50.0 µM) it was 57.8%; in assay [4] (setting [7]) it was 23%; in assay [4] (setting [8]), 64%; in assay [4] (at 50.0 µM) it was 53.8%. Moreover, the growth inhibition in assay [5] (setting [7]) is -32%; in assay [5] (setting [8]) it was 97% (active); in assay [5] (at 50.0 µM), 72.5% (active); in assay [6] (setting [7]) it was -3%; in assay [6] (setting [8]), 84% (active); in assay [6] (at 50.0 µM), 73.9% (active).
Turning to `CCCCCCCCCCCCCCOS(=O)(=O)O`, the growth inhibition in assay [1] (setting [7]) was 26%; in assay [1] (setting [8]), 99% (active); in assay [1] (at 50.0 µM), 99.5% (active); in assay [2] (setting [7]), -27%; in assay [2] (setting [8]), 73% (active); in assay [2] (at 50.0 µM), 99.7% (active). Further, the growth inhibition in assay [3] (setting [7]) was -1%; in assay [3] (setting [8]), 100% (active); in assay [3] (at 50.0 µM), 99.6% (active); in assay [4] (setting [7]), 8%; in assay [4] (setting [8]) it was 61%; in assay [4] (at 50.0 µM) it was 99.6% (active). The growth inhibition in assay [5] (setting [7]) is -9%; in assay [5] (setting [8]), 35%; in assay [5] (at 50.0 µM) it was 99.7% (active); in assay [6] (setting [7]), 12%; in assay [6] (setting [8]) it was 98% (active); in assay [6] (at 50.0 µM) it was 99.5% (active).
With `CC1CCC(NCCOC(=O)c2ccc([N+](=O)[O-])cc2)CC1` (stereo not given), the growth inhibition is 2% in assay [1] (setting [7]); 23% in assay [1] (setting [8]); 70.8% (active) in assay [1] (at 50.0 µM); 1% in assay [2] (setting [7]); 18% in assay [2] (setting [8]); -2.9% in assay [2] (at 50.0 µM). Also, the growth inhibition in assay [3] (setting [7]) was 1%; in assay [3] (setting [8]), 24%; in assay [3] (at 50.0 µM), 54.5%; in assay [4] (setting [7]) it was -75%; in assay [4] (setting [8]), 41%; in assay [4] (at 50.0 µM), 31.9%. In addition, the growth inhibition was -8% in assay [5] (setting [7]); -71% in assay [5] (setting [8]); 17.6% in assay [5] (at 50.0 µM); -3% in assay [6] (setting [7]); 6% in assay [6] (setting [8]); 42.9% in assay [6] (at 50.0 µM).
For the compound `NC(=O)c1ccc[n+](CC(=O)Nc2ccc(Cl)cc2)c1`, the growth inhibition in assay [1] (setting [7]) is 2%; in assay [1] (setting [8]), -3%; in assay [1] (at 50.0 µM) it was 5.6%; in assay [2] (setting [7]), -9%; in assay [2] (setting [8]), -4%; in assay [2] (at 50.0 µM) it was -1.35%. For the same compound, the growth inhibition is -5% in assay [3] (setting [7]); -28% in assay [3] (setting [8]); -7.2% in assay [3] (at 50.0 µM); -1% in assay [4] (setting [7]); -6% in assay [4] (setting [8]); -57.3% in assay [4] (at 50.0 µM). The growth inhibition in assay [5] (setting [7]) is 0%; in assay [5] (setting [8]), -11%; in assay [5] (at 50.0 µM) it was 31%; in assay [6] (setting [7]), 11%; in assay [6] (setting [8]), 4%; in assay [6] (at 50.0 µM), -13.9%.
As to `COc1ccc2nc(N/N=C/c3ccccn3)cc(C)c2c1`, the growth inhibition in assay [1] (setting [7]) is 10%; in assay [1] (setting [8]), 56%; in assay [1] (at 50.0 µM), 98.7% (active); in assay [2] (setting [7]) it was -3%; in assay [2] (setting [8]), 62%; in assay [2] (at 50.0 µM), 98.1% (active). The growth inhibition in assay [3] (setting [7]) is 0%; in assay [3] (setting [8]), 57%; in assay [3] (at 50.0 µM), 99.2% (active); in assay [4] (setting [7]), 3%; in assay [4] (setting [8]) it was 40%; in assay [4] (at 50.0 µM) it was 96.5% (active). Moreover, the growth inhibition in assay [5] (setting [7]) was 4%; in assay [5] (setting [8]), 58%; in assay [5] (at 50.0 µM) it was 98.3% (active); in assay [6] (setting [7]), 19%; in assay [6] (setting [8]), 75% (active); in assay [6] (at 50.0 µM) it was 99% (active).
